“And” between values parts separate entries of the source, which are not always exact repeats. Identical values can stand only once. Results filed as inconclusive are left out. Where a structure was tested more than once in an assay, its records may differ in their call. The source made the active and inactive calls. Unless noted, calls follow the shape of the dose curve; as a rule, active = well fitted curve in the direction sought with a large enough effect in the repeat runs; inconclusive = weak or mixed curves; inactive = no such curve, though single readings can be large; an effect the other way counts as inactive or inconclusive.

Assay [1] can be described thus: qHTS assay to identify aromatase inhibitors - cell viability counter screen (AID 743084).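 Also: cells stimulated with testosterone during compound exposure; nearly all actives have a fitted effect of over 55% in size.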 Also: potency is read from the fitted curve at half-maximal effect. On the technique in general: qHTS replaces the single test concentration by a dilution series.
Assay [2] deals with Aryl hydrocarbon receptor (Homo sapiens) (UniProt P35869). Description: qHTS assay to identify small molecule that activate the aryl hydrocarbon receptor (AhR) signaling pathway (AID 743085). Also: nearly all actives have a fitted effect of over 15% in size. Also: potency is read from the fitted curve at half-maximal effect.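 As to activation: HG2L7.5c1 human HepG2 liver cells with stably integrated DRE-driven firefly reporter; series mostly up to about 70 µM.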 The essentials:
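Steps: seed HepG2-AhR-luc cells; allow 5 h at 37C; pin-transfer test compound or vehicle; incubate 24 h at 37C; add viability dye (30 min, 37C) and read fluorescence; add luciferase substrate (30 min, RT) and read luminescence.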

A short description of assay [3]: qHTS assay to identify small molecule that activate the aryl hydrocarbon receptor (AhR) signaling pathway - cell viability counter screen (AID 743086). Also: nearly all actives have a fitted effect of over 45% in size. Also: potency is read from the fitted curve at half-maximal effect. The gist of the method: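 HepG2-AhR-luc (HG2L7.5c1) cells, 4000/well, treated 24 h at 37 C with compound; viability measured as CellTiter-Fluor fluorescence after 30 min in the same wells as the luciferase read.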

The nature of assay [4]: qHTS assay to identify small molecule antagonists of the peroxisome proliferator-activated receptor gamma (PPARg) signaling pathway - cell viability counter screen (AID 743194). Also: nearly all actives have a fitted effect of over 55% in size. The essentials:
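Cytotoxicity counter screen in PPARg-bla HEK293H cells, same wells as reporter assay. Compounds plus 50 nM rosiglitazone (final) for 17 h at 37 C, then viability read by CellTiter-Glo luminescence.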

Assay [5] in a line: qHTS assay for small molecule agonists of the antioxidant response element (ARE) signaling pathway (AID 743202; active = well fitted activation curve with a large enough effect in the signal ratio in the repeat runs, not every such curve was filed as active; the % refers to the signal ratio). The essentials: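 HepG2 ARE-bla cells; 16 h treatment at 37 C; FRET-based beta-lactamase fluorescence read after 2 h substrate incubation at room temperature.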
A short description of assay [6]: qHTS assay for small molecule agonists of the antioxidant response element (ARE) signaling pathway - cell viability counter screen (AID 743203; calls by dose curve; also: nearly all actives have a fitted effect of over 55% in size). The essentials:
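ATP content via CellTiter-Glo luminescence served as the viability measure. Cells: ARE-bla HepG2, 2,000 per well. Exposure: 16 hrs, 37C/5% CO2.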

The nature of assay [7]: qHTS assay for small molecule activators of the heat shock response signaling pathway - cell viability counter screen (AID 743209). Also: nearly all actives have a fitted effect of over 50% in size. The gist of the method:
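Compounds dissolved in DMSO were added to overnight-plated HSE-bla HeLa cells and left 5 h at 37 C. Cell viability was quantified by luminescence using CellTiter-Glo.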

The nature of assay [8]: qHTS assay for small molecule activators of the heat shock response signaling pathway (AID 743210; active = well fitted activation curve with a large enough effect in the signal ratio in the repeat runs, with a control signal flat, not every such curve was filed as active; the % refers to the signal ratio;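 also: HeLa cells with beta-lactamase reporter driven by heat shock elements; series mostly up to about 63 µM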). The gist of the method: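 Following overnight attachment, HSE-bla HeLa cells received test compounds for 5 h at 37 C; beta-lactamase activity was then detected via FRET substrate fluorescence.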
A short description of assay [9]: qHTS assay to identify small molecule agonists of the peroxisome proliferator-activated receptor delta (PPARd) signaling pathway - cell viability counter screen (AID 743211). Also: nearly all actives have a fitted effect of over 55% in size. The essentials:
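Viability of GeneBLAzer PPARd UAS-bla HEK293H cells was assessed after 17 h compound incubation at 37C, using CellTiter-Glo reagent added after the reporter read and luminescence recorded 30 min later.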

Assay [10] is described as follows: qHTS assay to identify small molecule antagonists of the peroxisome proliferator-activated receptor delta (PPARd) signaling pathway - cell viability counter screen (AID 743213). Also: nearly all actives have a fitted effect of over 50% in size. The gist of the method:
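Same-well viability: cells pre-incubated 5 h, dosed with compound plus 300 nM L165041, kept 17 h at 37 C, FRET substrate 2 h RT, then CellTiter-Glo 30 min RT and luminescence.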

The nature of assay [11]: qHTS assay to identify small molecule agonists of the farnesoid-X-receptor (FXR) signaling pathway - cell viability counter screen (AID 743218). Also: nearly all actives have a fitted effect of over 45% in size. The essentials:
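Quantitative HTS counter screen measuring ATP-based viability via CellTiter-Glo luminescence in HEK 293T cells carrying a UAS-driven beta-lactamase reporter, after 16 h compound exposure at 37 C.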

The nature of assay [12]: qHTS assay to identify small molecule antagonists of the farnesoid-X-receptor (FXR) signaling pathway - cell viability counter screen (AID 743221; active = well fitted cell-killing curve with a large enough effect in the repeat runs, not every such curve was filed as active; also: nearly all actives have a fitted effect of over 50% in size). The gist of the method:
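Quantitative HTS of the Tox21 10K library run in parallel with the beta-lactamase reporter read. HEK 293T cells carrying a UAS-driven bla reporter got compound and 50 uM CDCA (final) for 16 h; ATP-based luminescence followed.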

Assay [13] deals with Vitamin D3 receptor (Homo sapiens) (UniProt P11473). The assay can be described thus: qHTS assay to identify small molecule agonists of the vitamin D receptor (VDR) signaling pathway (AID 743222; calls by dose curve). The gist of the method:
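Tox21 cell reporter format: VDR-bla line, 16 h compound exposure in 5% CO2 at 37C, then fluorescence intensity after 2 h with LiveBLAzer B/G FRET substrate.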

Assay [14] deals with Peroxisome proliferator-activated receptor gamma (Homo sapiens) (UniProt P37231). Description: qHTS assay to identify small molecule agonists of the peroxisome proliferator-activated receptor gamma (PPARg) signaling pathway (AID 743094; active = well fitted activation curve with a large enough effect in the signal ratio in the repeat runs, not every such curve was filed as active; the % refers to the signal ratio). The essentials:
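Agonism was assessed in a beta-lactamase reporter system, HEK293H cells with a stably integrated UAS-bla construct under PPARg control; the 17 h treatment at 37C preceded a 1 h room-temperature FRET substrate read.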

Assay [15] deals with Peroxisome proliferator-activated receptor delta (Homo sapiens) (UniProt Q03181). Description: qHTS assay to identify small molecule agonists of the peroxisome proliferator-activated receptor delta (PPARd) signaling pathway (AID 743212; calls by dose curve). The essentials:
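Tox21 library screened in GeneBLAzer PPARd UAS-bla HEK293H cells. After compound treatment at 37 C, a FRET-based beta-lactamase substrate was applied for 2 h and fluorescence recorded.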

Assay [16] addresses Bile acid receptor (Homo sapiens) (UniProt Q96RI1). Description: qHTS assay to identify small molecule antagonists of the farnesoid-X-receptor (FXR) signaling pathway (AID 743217; active = well fitted inhibition curve with a large enough effect in the signal ratio in the repeat runs, not every such curve was filed as active; the % refers to the signal ratio). The gist of the method:
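Test compounds are pin-transferred onto FXR-bla HEK 293T cells, then chenodeoxycholic acid is added at 50 uM final. After 16 h at 37 °C, LiveBLAzer B/G substrate is applied for 2 h at room temperature and fluorescence read.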

Assay [17] has the same target. Description: qHTS assay to identify small molecule agonists of the farnesoid-X-receptor (FXR) signaling pathway (AID 743220; active = well fitted activation curve with a large enough effect in the signal ratio in the repeat runs, not every such curve was filed as active; the % refers to the signal ratio). The essentials: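 FXR-UAS-bla HEK 293T cells carrying a UAS-driven beta-lactamase reporter were plated for 5 h at 37C/5% CO2, then exposed to DMSO-dissolved Tox21 10K compounds for 16 h at 37C. A LiveBLAzer B/G FRET substrate was loaded for 2 h at room temperature before fluorescence reading.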

Assay [18] has as its target Peroxisome proliferator-activated receptor gamma (Homo sapiens) (UniProt P37231). The assay can be described thus: qHTS assay to identify small molecule antagonists of the peroxisome proliferator-activated receptor gamma (PPARg) signaling pathway (AID 743191; calls by dose curve; also: series mostly up to about 63 µM; nearly all actives have a fitted effect of over 30% in size). The essentials:
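GeneBLAzer PPARg UAS-bla HEK293H cells, 5 h post-plating, exposed to compounds 17 h at 37C. LiveBLAzer B/G FRET substrate added for 1 h at room temperature; beta-lactamase reporter read by fluorescence intensity.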

For assay [19], the target named is Peroxisome proliferator-activated receptor delta (Homo sapiens) (UniProt Q03181). Description: qHTS assay to identify small molecule antagonists of the peroxisome proliferator-activated receptor delta (PPARd) signaling pathway (AID 743215; active = well fitted inhibition curve with a large enough effect in the signal ratio in the repeat runs, not every such curve was filed as active; the % refers to the signal ratio;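 also: cells stimulated with agonist L165041 at 300 nM final during compound exposure; series mostly up to about 62 µM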). The gist of the method:
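Here, a reporter line (HEK293H, beta-lactamase under a UAS) measures PPARd signaling. Compounds are tested against agonist L165041 at 300 nM final concentration over 17 h at 37 C, with fluorescence read after substrate.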

Assay [20] deals with Vitamin D3 receptor (Homo sapiens) (UniProt P11473). The assay can be described thus: qHTS assay to identify small molecule antagonists of the vitamin D receptor (VDR) signaling pathway (AID 743223; active = well fitted inhibition curve with a large enough effect in the signal ratio in the repeat runs, not every such curve was filed as active; the % refers to the signal ratio). The gist of the method:
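Fluorescence from LiveBLAzer B/G FRET substrate, read after 2 h at room temperature, reflects beta-lactamase reporter activity in VDR-bla cells treated 16 h at 37C with compounds and agonist 1alpha,25-dihydroxyvitamin D3 (3 nM final).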
% is scaled to controls: 0 for no effect and ±100 for the full control effect.

Sequence of Aryl hydrocarbon receptor (Homo sapiens) (P35869 whole entry, looked up): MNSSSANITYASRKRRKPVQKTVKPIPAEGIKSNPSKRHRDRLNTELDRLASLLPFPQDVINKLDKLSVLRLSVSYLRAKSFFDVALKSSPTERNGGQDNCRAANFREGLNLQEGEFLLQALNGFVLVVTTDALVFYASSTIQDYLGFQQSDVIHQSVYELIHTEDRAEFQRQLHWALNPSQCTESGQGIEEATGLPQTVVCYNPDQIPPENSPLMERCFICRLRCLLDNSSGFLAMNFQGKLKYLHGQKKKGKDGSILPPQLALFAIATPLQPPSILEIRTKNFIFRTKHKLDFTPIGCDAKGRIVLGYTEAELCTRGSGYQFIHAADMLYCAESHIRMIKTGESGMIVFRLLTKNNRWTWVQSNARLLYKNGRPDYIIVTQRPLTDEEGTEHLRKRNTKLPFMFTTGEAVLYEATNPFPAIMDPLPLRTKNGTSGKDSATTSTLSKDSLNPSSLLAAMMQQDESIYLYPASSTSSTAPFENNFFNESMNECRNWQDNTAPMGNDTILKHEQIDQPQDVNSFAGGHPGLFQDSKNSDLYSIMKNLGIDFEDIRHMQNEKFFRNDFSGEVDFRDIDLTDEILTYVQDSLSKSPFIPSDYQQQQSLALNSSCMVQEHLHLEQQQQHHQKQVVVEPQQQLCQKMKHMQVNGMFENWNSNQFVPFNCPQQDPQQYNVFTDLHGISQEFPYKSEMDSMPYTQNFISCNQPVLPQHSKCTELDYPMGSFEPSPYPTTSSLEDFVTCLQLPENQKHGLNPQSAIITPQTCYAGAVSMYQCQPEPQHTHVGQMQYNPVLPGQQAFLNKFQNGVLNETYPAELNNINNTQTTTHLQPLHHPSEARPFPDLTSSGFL
Sequence of Vitamin D3 receptor (Homo sapiens) (P11473 whole entry, looked up): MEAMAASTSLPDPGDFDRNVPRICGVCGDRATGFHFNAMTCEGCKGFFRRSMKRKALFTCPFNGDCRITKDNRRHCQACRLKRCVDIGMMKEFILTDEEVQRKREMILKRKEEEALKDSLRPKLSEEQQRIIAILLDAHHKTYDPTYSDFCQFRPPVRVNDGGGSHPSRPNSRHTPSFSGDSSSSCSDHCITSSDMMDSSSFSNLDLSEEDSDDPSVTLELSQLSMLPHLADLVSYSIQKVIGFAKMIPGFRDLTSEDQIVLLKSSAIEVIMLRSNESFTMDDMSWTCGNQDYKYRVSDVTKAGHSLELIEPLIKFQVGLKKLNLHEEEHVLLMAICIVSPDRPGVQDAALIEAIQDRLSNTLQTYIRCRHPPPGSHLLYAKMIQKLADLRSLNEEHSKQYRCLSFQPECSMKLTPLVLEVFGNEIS
Sequence of Peroxisome proliferator-activated receptor delta (Homo sapiens) (Q03181 whole entry, looked up): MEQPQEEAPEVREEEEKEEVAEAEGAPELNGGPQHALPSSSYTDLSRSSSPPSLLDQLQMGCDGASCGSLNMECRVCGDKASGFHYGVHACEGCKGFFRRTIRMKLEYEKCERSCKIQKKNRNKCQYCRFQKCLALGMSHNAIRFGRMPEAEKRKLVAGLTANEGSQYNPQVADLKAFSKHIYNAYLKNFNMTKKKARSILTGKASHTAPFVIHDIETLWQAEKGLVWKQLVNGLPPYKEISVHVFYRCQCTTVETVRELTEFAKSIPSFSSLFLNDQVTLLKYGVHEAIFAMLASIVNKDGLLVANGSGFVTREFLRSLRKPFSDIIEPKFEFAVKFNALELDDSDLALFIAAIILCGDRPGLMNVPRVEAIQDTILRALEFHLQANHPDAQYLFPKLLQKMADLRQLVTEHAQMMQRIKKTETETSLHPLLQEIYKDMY
Sequence of Peroxisome proliferator-activated receptor gamma (Homo sapiens) (P37231 whole entry, looked up): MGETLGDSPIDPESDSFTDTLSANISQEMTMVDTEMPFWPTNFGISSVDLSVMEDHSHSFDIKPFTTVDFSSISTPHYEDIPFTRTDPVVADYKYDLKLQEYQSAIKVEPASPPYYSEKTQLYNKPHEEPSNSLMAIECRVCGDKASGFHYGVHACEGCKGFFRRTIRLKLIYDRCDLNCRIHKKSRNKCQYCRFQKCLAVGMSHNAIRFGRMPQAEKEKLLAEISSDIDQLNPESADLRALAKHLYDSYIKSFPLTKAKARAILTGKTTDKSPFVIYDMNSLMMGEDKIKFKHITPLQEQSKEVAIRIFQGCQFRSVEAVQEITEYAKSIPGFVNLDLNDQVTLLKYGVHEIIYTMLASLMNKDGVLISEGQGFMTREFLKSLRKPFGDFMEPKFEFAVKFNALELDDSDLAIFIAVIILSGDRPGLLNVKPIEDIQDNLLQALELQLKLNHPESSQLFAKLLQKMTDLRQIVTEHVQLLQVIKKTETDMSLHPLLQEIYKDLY
Sequence of Bile acid receptor (Homo sapiens) (Q96RI1 whole entry, looked up): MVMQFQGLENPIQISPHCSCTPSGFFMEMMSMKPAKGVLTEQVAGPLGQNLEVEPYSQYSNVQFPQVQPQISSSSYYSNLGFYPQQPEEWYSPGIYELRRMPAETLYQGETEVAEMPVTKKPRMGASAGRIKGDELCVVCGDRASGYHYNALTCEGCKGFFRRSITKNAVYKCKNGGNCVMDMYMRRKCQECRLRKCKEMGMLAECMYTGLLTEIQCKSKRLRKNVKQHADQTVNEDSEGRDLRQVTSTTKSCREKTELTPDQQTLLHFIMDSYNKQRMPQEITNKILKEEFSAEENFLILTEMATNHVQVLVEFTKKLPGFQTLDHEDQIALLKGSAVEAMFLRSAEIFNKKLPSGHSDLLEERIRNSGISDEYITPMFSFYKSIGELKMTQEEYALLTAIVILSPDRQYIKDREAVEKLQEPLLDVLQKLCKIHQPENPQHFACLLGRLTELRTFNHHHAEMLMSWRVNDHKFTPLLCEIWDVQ

As for `C/C=C/C=C/C(=O)O`, the Potency entry in assay [1], in assay [2], in assay [3], in [4], in assay [6] and in [7] was “inactive” throughout. In addition, the Potency result in assay [9], in assay [10], in assay [11], in assay [12] and in [13] was “inactive” each time. The activation in [5] is 7.69% [at 8.36 µM] (inactive). Moreover, the molecule was called inactive in assay [8].

Take `CCN(CC)C(=O)c1cccc(C)c1`: the Potency result in assay [1], in assay [3], in assay [14], in assay [4], in assay [5] and in assay [6] was “inactive” each time. For the same molecule, the Potency result in assay [7], in assay [9], in assay [15], in [10], in assay [16] and in assay [11] was “inactive” in each case. The Potency result in assay [12] and in [13] was “inactive” throughout. Moreover, in assay [2], the Potency entry was “inactive and 60.5 µM (active)”. Besides, the molecule was classed as inactive in [8] and in assay [17].

`O=C(O)c1ccccc1`: the Potency entry in [1], in assay [2], in assay [3], in assay [14], in [18] and in assay [4] was “inactive” in each case. Further, the Potency result in [5], in [6], in assay [7], in [9], in assay [10] and in assay [11] was “inactive” in each case. Besides, the Potency entry in [12] and in assay [13] was “inactive” in each case.

As to `Cn1c(=O)c2c(ncn2C)n(C)c1=O`, the Potency entry in assay [1] was “inactive and 55.1 µM (active)”; in [3], “inactive and 69.4 µM (active)”. Further, the Potency entry in assay [2], in assay [4], in [5], in assay [6], in assay [7] and in assay [9] was “inactive” throughout. The Potency result in assay [10], in assay [11] and in [12] was “inactive” each time. The call in [8] was inactive.

Take `OC[C@H]1O[C@H](O[C@]2(CCl)O[C@H](CCl)[C@@H](O)[C@@H]2O)[C@H](O)[C@@H](O)[C@H]1Cl`: the Potency entry in [1], in assay [2], in assay [3], in [4], in assay [5] and in assay [6] was “inactive” throughout. For the same molecule, the Potency result in [7], in assay [9], in assay [15], in assay [10], in assay [19] and in [11] was “inactive” in each case. The Potency entry in assay [12] and in [13] was “inactive” in each case. Also, the call in [8] was inactive.

In the case of `COc1ccc2c(c1)c(CC(=O)O)c(C)n2C(=O)c1ccc(Cl)cc1`, the Potency result in [1], in assay [2], in assay [3], in assay [4], in assay [5] and in [6] was “inactive” in each case. The Potency result in assay [7], in [9], in [10], in [11] and in assay [12] was “inactive” throughout. Besides, the call in [8] was inactive.

Regarding `C=C(C)C(=O)OCC(C)O` (stereo not drawn), the Potency result in [1], in assay [2], in assay [3], in assay [4], in assay [5] and in assay [6] was “inactive” each time. Besides, the Potency entry in [7], in assay [9], in assay [15], in assay [10], in [19] and in assay [11] was “inactive” in each case. Besides, the Potency entry in assay [12], in assay [13] and in [20] was “inactive” each time. For the same molecule, the call in assay [8] was inactive.

Take `CC(=O)CCC(=O)O`: the Potency entry in assay [1], in assay [2], in [3], in assay [14], in assay [18] and in [4] was “inactive” throughout. Also, the Potency entry in assay [5], in [6], in assay [7], in assay [9], in [10] and in assay [11] was “inactive” throughout. In addition, the Potency entry in [12] and in assay [13] was “inactive” in each case.

The record behind these values is PubChem BioAssay (Tox21).
